The values that follow come from ChEMBL document CHEMBL2218924, “A broad activity screen in support of a chemogenomic map for kinase signalling research and drug discovery” (Biochem J, 2013).

Assay [1] addresses T1, Ephrin type-A receptor 3 (Homo sapiens) (UniProt P29320).
T1 sequence (whole entry): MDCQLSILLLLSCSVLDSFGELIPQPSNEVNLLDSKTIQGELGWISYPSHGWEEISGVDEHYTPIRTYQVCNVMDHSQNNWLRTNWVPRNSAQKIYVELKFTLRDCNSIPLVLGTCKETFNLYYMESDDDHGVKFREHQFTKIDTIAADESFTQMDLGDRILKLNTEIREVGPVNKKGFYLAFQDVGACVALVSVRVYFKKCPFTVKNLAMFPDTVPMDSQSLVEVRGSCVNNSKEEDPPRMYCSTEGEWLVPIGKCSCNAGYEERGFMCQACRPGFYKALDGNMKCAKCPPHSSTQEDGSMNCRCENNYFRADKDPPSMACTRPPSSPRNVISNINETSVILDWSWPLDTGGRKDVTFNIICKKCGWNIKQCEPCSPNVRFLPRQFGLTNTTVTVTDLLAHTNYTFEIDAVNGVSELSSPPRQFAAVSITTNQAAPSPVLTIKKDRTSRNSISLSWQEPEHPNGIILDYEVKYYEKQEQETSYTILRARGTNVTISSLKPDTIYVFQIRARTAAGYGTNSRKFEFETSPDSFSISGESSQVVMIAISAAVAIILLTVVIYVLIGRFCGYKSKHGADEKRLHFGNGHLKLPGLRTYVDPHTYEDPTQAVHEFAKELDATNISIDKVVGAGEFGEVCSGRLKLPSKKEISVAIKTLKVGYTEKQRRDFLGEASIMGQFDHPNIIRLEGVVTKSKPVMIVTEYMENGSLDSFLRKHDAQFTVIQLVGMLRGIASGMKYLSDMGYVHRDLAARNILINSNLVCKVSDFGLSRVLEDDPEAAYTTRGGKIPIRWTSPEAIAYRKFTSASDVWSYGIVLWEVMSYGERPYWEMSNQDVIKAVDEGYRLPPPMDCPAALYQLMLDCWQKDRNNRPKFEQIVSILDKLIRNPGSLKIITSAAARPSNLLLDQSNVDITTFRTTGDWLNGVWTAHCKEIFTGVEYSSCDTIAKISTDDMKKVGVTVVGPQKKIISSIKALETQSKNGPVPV
The settings on record: at 10 µM.

Assay [2] addresses Ephrin type-A receptor 4 (Homo sapiens) (UniProt P54764). The settings on record: at 1 µM.
The target is the same in assay [3]. The settings on record: at 10 µM.
Assay [4] has as its target Ephrin type-A receptor 5 (Homo sapiens) (UniProt P54756). The settings on record: at 1 µM.
For assay [5] the target is unchanged. The settings on record: at 10 µM.
Assay [6] deals with Ephrin type-A receptor 7 (Homo sapiens) (UniProt Q15375). The settings on record: at 1 µM.
The target is the same in assay [7]. The settings on record: at 10 µM.
Assay [8] deals with T2, Ephrin type-A receptor 8 (Homo sapiens) (UniProt P29322).
T2 sequence (whole entry): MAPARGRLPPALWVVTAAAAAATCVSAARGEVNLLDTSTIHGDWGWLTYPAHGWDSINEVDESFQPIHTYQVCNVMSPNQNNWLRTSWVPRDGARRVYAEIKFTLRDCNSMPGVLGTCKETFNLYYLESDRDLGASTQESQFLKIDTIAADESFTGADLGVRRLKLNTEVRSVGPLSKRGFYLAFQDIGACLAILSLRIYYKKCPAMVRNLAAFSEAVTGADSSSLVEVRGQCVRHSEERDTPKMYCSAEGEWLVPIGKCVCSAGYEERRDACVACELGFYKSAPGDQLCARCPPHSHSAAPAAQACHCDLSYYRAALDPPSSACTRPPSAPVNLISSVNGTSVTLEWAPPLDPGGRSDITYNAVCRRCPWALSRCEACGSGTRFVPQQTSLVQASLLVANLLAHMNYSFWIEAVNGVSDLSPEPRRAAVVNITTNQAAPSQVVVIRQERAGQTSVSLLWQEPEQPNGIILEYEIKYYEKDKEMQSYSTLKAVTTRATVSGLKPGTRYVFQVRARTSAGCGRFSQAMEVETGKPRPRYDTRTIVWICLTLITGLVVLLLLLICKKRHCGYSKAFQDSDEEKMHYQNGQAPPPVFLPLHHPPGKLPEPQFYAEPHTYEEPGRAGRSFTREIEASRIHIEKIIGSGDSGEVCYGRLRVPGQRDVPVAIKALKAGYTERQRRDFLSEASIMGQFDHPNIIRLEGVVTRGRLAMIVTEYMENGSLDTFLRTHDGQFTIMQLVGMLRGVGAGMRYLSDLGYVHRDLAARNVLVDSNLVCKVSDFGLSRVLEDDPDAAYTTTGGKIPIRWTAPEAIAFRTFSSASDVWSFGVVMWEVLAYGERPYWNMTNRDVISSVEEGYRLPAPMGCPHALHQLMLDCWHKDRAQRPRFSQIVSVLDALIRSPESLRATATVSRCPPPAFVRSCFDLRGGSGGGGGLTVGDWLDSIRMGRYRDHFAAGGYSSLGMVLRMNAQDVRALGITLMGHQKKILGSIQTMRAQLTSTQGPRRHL
The settings on record: at 1 µM.

Assay [9] deals with T2, Ephrin type-A receptor 8 (Homo sapiens). The settings on record: at 10 µM.
The target of assay [10] is T3, Ephrin type-B receptor 1 (Homo sapiens) (UniProt P54762).
T3 sequence (whole entry): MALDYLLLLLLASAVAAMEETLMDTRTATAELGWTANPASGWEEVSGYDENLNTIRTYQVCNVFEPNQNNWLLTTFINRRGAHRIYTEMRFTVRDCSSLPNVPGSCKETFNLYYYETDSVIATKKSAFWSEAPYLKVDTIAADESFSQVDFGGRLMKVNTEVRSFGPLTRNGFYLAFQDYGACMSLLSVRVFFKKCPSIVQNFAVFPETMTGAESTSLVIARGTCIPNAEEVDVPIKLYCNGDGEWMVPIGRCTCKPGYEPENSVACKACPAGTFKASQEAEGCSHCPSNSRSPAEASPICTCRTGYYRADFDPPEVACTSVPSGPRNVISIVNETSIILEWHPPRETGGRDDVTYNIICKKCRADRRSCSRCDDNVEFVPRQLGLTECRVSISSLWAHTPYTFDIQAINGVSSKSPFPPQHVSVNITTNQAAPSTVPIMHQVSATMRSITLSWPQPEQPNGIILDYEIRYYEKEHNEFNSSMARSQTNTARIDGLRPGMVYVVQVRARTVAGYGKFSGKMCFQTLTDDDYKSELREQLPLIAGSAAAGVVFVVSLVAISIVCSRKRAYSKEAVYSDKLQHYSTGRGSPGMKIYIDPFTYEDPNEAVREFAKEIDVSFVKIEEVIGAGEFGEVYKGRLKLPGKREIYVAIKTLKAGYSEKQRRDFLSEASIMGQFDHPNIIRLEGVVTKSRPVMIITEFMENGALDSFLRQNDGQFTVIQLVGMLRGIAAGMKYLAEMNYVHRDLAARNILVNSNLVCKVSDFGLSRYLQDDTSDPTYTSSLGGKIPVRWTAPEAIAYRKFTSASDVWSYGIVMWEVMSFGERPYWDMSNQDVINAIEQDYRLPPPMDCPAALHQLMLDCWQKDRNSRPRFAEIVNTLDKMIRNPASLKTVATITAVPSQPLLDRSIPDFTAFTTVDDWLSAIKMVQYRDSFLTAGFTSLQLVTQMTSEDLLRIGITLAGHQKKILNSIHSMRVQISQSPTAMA
The settings on record: at 1 µM.

Assay [11] concerns the target T3, Ephrin type-B receptor 1 (Homo sapiens). The settings on record: at 10 µM.
Assay [12] deals with T4, Ephrin type-B receptor 3 (Homo sapiens) (UniProt P54753).
T4 sequence (whole entry): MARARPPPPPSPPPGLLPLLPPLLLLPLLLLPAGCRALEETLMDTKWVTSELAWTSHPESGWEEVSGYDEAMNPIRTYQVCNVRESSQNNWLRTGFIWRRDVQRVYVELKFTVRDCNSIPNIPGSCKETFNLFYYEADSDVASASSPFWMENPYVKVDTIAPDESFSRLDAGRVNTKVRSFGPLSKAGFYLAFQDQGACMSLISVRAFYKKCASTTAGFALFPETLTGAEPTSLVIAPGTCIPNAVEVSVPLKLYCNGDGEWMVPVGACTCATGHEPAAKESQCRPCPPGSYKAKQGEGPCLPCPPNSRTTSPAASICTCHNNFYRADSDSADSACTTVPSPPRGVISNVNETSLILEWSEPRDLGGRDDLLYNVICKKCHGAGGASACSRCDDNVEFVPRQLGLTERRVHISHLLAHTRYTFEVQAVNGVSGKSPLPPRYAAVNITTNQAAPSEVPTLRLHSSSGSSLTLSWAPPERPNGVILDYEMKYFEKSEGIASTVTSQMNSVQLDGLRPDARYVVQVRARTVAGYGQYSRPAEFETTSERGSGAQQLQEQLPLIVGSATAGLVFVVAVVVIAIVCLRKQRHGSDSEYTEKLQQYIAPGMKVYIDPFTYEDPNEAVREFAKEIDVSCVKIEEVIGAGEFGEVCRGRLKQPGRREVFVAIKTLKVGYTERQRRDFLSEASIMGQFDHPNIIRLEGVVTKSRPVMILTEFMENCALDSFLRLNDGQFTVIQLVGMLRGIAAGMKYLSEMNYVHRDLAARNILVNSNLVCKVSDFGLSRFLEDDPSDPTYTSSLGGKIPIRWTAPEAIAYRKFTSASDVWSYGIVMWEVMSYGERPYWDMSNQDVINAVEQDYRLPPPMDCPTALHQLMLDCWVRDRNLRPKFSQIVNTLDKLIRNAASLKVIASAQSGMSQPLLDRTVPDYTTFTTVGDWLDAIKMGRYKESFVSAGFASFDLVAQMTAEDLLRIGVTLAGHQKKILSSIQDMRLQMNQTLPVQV
The settings on record: at 1 µM.

Assay [13] deals with T4, Ephrin type-B receptor 3 (Homo sapiens). The settings on record: at 10 µM.
Assay [14] addresses T5, Ephrin type-B receptor 4 (Homo sapiens) (UniProt P54760).
T5 sequence (whole entry): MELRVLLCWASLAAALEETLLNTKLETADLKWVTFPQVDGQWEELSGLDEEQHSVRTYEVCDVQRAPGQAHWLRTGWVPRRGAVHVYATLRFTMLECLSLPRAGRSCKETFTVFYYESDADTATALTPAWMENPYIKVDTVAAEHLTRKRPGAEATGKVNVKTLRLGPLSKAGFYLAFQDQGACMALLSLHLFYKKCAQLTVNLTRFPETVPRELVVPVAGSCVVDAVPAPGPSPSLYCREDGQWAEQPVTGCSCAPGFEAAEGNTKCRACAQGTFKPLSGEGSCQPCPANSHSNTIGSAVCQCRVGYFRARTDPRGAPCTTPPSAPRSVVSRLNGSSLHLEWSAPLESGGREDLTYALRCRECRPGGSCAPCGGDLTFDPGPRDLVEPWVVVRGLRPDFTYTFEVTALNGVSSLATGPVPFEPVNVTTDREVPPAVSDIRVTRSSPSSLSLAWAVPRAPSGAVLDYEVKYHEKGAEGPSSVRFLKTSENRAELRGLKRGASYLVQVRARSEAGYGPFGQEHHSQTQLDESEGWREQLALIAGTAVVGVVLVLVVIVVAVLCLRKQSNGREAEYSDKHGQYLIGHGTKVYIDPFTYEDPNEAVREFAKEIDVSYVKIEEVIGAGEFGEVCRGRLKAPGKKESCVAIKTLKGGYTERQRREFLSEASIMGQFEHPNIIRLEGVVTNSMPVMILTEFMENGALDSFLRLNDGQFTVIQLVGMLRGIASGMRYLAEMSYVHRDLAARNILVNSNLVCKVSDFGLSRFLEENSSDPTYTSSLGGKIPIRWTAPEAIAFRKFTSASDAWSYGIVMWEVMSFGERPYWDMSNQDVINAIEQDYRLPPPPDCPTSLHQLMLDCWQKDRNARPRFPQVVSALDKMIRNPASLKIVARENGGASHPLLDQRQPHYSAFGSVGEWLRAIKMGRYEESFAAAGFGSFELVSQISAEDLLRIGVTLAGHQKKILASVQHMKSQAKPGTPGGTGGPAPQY
The settings on record: at 1 µM.

In assay [15] the target is T5, Ephrin type-B receptor 4 (Homo sapiens). The settings on record: at 10 µM.
Assay [16] has as its target Receptor tyrosine-protein kinase erbB-4 (Homo sapiens) (UniProt Q15303). The settings on record: at 1 µM.
The target is the same in assay [17]. The settings on record: at 10 µM.
Assay [18] concerns the target Focal adhesion kinase 1 (Homo sapiens) (UniProt Q05397). The settings on record: at 1 µM.

Receptor tyrosine-protein kinase erbB-4 (Homo sapiens), sequence (Q15303 whole entry): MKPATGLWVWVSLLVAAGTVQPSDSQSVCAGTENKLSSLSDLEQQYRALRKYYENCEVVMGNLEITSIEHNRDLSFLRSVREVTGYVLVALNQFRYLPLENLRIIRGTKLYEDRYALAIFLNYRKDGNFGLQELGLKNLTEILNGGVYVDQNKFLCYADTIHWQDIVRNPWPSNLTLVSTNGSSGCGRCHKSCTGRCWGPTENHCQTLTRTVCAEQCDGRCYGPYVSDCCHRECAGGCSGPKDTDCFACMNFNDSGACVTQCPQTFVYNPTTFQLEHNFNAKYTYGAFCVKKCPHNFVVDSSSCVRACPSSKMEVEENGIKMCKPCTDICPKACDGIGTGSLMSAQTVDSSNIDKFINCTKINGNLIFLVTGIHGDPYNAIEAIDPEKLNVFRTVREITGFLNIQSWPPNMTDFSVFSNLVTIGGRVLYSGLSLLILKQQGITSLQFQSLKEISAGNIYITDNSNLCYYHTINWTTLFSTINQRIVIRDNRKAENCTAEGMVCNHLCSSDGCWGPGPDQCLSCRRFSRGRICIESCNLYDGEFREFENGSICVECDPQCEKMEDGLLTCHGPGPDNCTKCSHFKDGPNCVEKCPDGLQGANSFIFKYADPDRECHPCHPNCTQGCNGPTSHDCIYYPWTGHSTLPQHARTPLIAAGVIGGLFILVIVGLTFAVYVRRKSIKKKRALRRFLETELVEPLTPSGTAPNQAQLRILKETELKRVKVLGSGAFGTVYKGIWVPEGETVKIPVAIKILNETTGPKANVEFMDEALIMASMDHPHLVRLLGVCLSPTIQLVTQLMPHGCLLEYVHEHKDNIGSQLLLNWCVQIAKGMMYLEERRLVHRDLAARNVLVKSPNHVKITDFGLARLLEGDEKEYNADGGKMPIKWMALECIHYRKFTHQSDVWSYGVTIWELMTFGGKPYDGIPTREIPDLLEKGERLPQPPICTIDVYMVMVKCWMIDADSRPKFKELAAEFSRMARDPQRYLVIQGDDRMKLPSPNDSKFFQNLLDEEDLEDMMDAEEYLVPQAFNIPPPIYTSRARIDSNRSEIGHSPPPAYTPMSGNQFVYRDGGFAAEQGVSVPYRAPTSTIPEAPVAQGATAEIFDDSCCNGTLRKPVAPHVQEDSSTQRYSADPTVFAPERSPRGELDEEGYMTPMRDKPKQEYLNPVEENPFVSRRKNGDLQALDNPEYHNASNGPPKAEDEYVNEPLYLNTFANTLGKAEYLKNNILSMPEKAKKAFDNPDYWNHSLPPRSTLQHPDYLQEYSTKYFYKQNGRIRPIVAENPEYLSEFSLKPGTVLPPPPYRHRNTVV
Ephrin type-A receptor 4 (Homo sapiens), sequence (P54764 whole entry): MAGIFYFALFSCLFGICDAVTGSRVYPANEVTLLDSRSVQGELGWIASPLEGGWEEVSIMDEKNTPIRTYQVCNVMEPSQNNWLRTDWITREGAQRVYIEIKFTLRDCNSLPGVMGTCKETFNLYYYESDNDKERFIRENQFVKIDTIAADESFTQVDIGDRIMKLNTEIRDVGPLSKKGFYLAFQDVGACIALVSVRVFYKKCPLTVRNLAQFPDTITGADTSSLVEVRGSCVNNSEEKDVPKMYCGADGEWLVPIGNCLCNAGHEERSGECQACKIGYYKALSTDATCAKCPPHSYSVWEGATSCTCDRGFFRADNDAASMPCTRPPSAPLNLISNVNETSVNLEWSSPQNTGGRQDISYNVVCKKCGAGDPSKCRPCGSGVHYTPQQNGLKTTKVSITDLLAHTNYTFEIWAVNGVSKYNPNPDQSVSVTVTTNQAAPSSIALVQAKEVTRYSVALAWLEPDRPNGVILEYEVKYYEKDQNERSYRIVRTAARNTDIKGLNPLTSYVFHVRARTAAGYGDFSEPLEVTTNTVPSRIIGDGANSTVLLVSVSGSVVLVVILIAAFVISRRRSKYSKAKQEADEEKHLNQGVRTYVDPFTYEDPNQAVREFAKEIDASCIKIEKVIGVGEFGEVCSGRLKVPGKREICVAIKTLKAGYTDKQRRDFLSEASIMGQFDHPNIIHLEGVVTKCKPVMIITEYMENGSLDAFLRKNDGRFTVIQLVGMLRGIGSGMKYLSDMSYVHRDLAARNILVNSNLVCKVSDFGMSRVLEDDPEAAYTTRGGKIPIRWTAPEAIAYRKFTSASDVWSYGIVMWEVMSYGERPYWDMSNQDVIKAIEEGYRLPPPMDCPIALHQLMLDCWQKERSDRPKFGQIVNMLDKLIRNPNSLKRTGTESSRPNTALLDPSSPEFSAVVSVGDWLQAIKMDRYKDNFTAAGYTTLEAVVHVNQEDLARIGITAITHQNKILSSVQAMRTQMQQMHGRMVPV
Ephrin type-A receptor 5 (Homo sapiens), sequence (P54756 whole entry): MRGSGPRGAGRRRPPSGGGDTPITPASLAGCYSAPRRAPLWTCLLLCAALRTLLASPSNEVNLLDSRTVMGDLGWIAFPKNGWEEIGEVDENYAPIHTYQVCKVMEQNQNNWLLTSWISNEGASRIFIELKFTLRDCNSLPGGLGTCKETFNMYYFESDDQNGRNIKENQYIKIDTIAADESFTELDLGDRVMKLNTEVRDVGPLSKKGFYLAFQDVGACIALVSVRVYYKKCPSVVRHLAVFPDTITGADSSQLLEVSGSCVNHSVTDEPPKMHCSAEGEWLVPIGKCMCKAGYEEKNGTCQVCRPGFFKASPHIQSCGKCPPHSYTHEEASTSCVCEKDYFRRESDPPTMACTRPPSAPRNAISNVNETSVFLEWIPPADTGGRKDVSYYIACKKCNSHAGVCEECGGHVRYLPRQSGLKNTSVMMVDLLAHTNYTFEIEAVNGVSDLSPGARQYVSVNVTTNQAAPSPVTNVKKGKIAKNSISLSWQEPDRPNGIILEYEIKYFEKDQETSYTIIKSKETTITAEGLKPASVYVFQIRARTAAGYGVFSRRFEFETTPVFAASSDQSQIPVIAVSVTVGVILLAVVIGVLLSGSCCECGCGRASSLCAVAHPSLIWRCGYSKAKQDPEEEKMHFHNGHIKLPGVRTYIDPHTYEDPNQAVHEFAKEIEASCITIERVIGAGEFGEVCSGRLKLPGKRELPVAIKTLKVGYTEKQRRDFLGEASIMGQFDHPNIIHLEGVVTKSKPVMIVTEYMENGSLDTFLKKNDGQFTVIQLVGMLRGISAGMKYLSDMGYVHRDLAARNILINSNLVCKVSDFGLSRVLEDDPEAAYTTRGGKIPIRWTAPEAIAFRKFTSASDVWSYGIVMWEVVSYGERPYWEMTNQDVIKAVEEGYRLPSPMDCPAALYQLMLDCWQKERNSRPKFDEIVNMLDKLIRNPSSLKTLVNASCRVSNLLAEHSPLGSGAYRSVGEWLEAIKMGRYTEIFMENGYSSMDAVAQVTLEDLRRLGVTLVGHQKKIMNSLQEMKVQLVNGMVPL
Ephrin type-A receptor 7 (Homo sapiens), sequence (Q15375 28-998 limits assumed): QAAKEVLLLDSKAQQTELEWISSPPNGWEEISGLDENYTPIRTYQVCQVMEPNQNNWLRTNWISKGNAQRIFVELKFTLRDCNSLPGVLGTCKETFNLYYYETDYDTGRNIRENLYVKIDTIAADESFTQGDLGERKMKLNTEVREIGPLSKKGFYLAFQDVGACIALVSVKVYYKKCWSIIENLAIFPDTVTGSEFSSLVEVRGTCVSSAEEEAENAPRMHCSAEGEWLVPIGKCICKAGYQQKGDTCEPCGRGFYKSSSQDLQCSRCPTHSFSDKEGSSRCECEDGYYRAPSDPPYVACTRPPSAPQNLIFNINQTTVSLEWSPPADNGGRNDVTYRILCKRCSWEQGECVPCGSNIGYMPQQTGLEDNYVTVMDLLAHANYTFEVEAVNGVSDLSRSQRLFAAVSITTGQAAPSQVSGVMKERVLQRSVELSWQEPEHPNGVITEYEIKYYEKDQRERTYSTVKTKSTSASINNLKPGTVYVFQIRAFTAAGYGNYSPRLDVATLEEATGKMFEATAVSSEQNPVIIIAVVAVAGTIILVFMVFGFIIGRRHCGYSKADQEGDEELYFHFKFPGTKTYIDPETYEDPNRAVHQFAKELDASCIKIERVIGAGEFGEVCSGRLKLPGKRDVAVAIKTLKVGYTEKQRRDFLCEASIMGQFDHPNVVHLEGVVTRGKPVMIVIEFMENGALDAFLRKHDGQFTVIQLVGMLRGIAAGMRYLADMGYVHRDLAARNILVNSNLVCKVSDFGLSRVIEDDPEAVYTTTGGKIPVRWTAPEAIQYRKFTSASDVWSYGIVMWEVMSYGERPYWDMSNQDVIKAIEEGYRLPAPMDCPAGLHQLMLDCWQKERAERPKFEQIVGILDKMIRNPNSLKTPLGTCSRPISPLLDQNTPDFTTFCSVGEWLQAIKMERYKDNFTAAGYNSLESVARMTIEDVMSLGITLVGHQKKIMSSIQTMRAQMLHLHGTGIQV

As for `O=c1c2ccccc2[nH]c(=S)n1CCN1CCC(=C(c2ccc(F)cc2)c2ccc(F)cc2)CC1`, the residual activity (in general, the signal under treatment as a percentage of the control signal) in assay [1] worked out at 96%; in assay [2], 112%; in assay [3] it was 100%; in [4], 110%; in assay [5] it was 92%; in assay [6], 106%. The residual activity was 92% in assay [7]; 115% in assay [8]; 111% in assay [9]; 90% in assay [10]; 90% in [11]; 112% (inactive) in assay [12]. For the same compound, the residual activity in [13] was found to be 107%; in assay [14], 99%; in [15], 121%; in assay [16] it was 102%; in assay [17], 66%; in assay [18], 135%.
